These results are taken from PubChem BioAssay AID1443 (Sanford-Burnham Center for Chemical Genomics, 2008).

The whole screen tested about 220,000 compounds, of which about 880 (0.4%) were called active. This excerpt belongs to a sample that is enriched for actives. Values without a mark were called inactive.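 The calls were made as follows: active = cell killing above 50% in the first pass at 4 µM, then a duplicate retest at 5 µM averaging 50% or more; inactive = the rest.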

The nature of the assay: compounds killing PPC-1 cancer cells with TRAIL present, primary screen, TRAIL potentiator project, ATPLite luminescence, uHTS (AID 1443).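 Also: plate controls were cells with TRAIL plus DMSO for no effect and medium-only wells lacking cells for full effect.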 The conditions noted are these: PPC-1 cells + TRAIL, ATPLite viability luminescence, stronger effect = higher value; at 4 µM unless noted. A general note: In ATP-based viability assays light output follows the ATP content of the culture.
In the case of `O=C(N/N=C/c1cc([N+](=O)[O-])ccc1O)/C(=C\c1cccs1)NC(=O)c1ccccc1`, the cell killing (% activity) was 8.1%. Under `Nn1c(SCC(=O)NC2CCCC2)nnc1-c1ccccc1F` stands 2.5%.

As for `CCNC(=O)COC(=O)/C=C/c1c(C)nn(Cc2cccc(OC)c2)c1Cl`, the cell killing (% activity) is -7.2%. `O=c1oc(-c2ccccc2NS(=O)(=O)c2ccc(Cl)cc2)nc2ccccc12`: the cell killing (% activity) was -12.7%. Then `Cn1c(=NC(=O)c2cnccn2)sc2ccccc21`, with 53.2% [at 5 µM] (active); and `O=C(/C=C/c1ccccc1)Oc1coc(CSc2ncccn2)cc1=O`, with 5.1%. Then `C=CCN(C(=O)Nc1ccc2c(c1)nc(C)n2C)c1ccccc1`, with 14.1%; and `COc1cccc(CC(=O)Nc2ccc(-c3csc(C)n3)cc2)c1`, with 2.3%. As to `Clc1cccc(-c2nc(NCC3CCCO3)c3ccccc3n2)c1` (stereo unspecified), the cell killing (% activity) was -5.4%. Then `CC(C)C(C)(C#N)NC(=O)CSc1nc2scc(-c3ccccc3)c2c(=O)[nH]1` (stereo unspecified), with 22.3%. Under `CCOC(=O)c1c(C)[nH]c(=S)c(C#N)c1-c1ccccc1` stands 18.1%. Under `COc1ccc(Cl)cc1NC(=O)Cn1nc(-c2ccc(C)cc2)n(C)c1=S` stands 14.2%; under `Cc1cccc(NC(=O)C2CC(=O)OC23CCCC3)c1` (stereo unspecified), -2.2%; under `COc1cccc(/C=N\NC(=O)C2=NNC(=O)C2C)c1O` (stereo unspecified), 24.7%. Regarding `C=CCn1c(C)cc(C2=NNC(=NCC)SC2)c1C`, the cell killing (% activity) was 88.8% [at 5 µM] (active). Under `COc1cccc(/C=N/Nc2cc(C)nc(-c3ccccc3O)n2)c1O` stands 21.2%. Regarding `O=C(OCC1O[C@@H](OC(=O)c2cc(O)c(O)c(O)c2)[C@@H](OC(=O)c2cc(O)c(O)c(O)c2)[C@@H](OC(=O)c2cc(O)c(O)c(O)c2)[C@@H]1OC(=O)c1cc(O)c(O)c(O)c1)c1cc(O)c(O)c(O)c1` (stereo partly specified), the cell killing (% activity) was -9.9%. Consider `COc1cc(/C=N/NC(=O)c2ccccc2)ccc1OS(=O)(=O)c1ccccc1`, for which the cell killing (% activity) is 21.5%. Turning to `Cc1ccc(/C=N/NC(=O)CSc2ccccn2)o1`, the cell killing (% activity) is 28%. Then `O=C(NCc1ccccn1)c1cc(-c2ccccc2Cl)on1`, with 24.5%; and `Cn1c(-c2ccco2)nc2cc3ccccc3cc21`, with 89.2% [at 5 µM] (active); and `CN(C)/C=C(/C(=O)c1ccc(Cl)c(Cl)c1)c1nnnn1-c1ccccc1`, with 10.3%. On to `O=C(c1ccc(F)cc1)n1cc(C(=S)N2CCOCC2)c2ccccc21`, for which the cell killing (% activity) was 21%. For `O=c1cnnc(Nc2ccccc2)[nH]1`, the cell killing (% activity) was 30.6%. `O=C(CSc1nnc(-c2ccc([N+](=O)[O-])cc2)o1)Nc1ccccn1`: the cell killing (% activity) is 51% [at 5 µM] (active). With `Cc1sc2nc(COC(=O)C(NC(=O)c3ccc(Cl)cc3Cl)C(C)C)[nH]c(=O)c2c1C` (stereo unspecified), the cell killing (% activity) was 2.9%.
